Inconclusive results are not listed. Active and inactive are the calls of the source. Calls come from the whole dose curve; as a rule, active = well fitted cell-killing curve with a large enough effect in the repeat runs; inconclusive = weak or mixed curves, or effect the other way; inactive = flat fitted curve, though single readings scatter.
Experiment: qHTS RealTime-Glo MT Cell Viability Assay in HepG2 cells - 40 hour (AID 1224870); note: nearly all actives have a fitted effect of over 50% in size
Conditions: RealTime-Glo luminescence; series mostly up to 76.8 µM
Excerpt: National Center for Advancing Translational Sciences [NCATS]
NIH Chemical Genomics Center [NCGC]
U.S. Environmental Protection Agency [EPA]
National Institutes of Environmental Health Sciences [NIEHS]
National Toxicology Program [NTP]
U.S. Food and Drug Administration [FDA]
Measure of cell viability is critical in the cell-base assay. Analysis of cell viability is necessary for the characterization of cell responses to cytotoxic drugs and environmental stress. A RealTime-Glo MT Cell Viability Assay to monitor cell viability in real time of continues cell culture during 40 hours of compound treatment was used to screen Tox21 10K library compounds in HepG2 cells. The RealTime-Glo MT Cell Viability Assay is a nonlytic, homogeneous, bioluminescent method to measure cell viability in real time using a simple, plate-based method. The assay involves adding NanoLuc luciferase and a cell-permeant prosubstrate to cells in culture. Viable cells reduce the proprietary prosubstrate to generate a substrate for NanoLuc luciferase. This substrate diffuses from cells into the surrounding culture medium, where it is rapidly used by the NanoLuc Enzyme to produce a luminescent signal. The signal correlates with the number of viable cells, making the assay well suited for cytotoxicity studies.
Tox21 Assay Protocol Summary:
The mixture of HepG2 cell suspension and reagents were dispensed at 600cells/6 ul/well in 1536-well tissue culture treated black solid bottom plates using a Multidrop dispenser. After the assay plates were incubated at a 37 C/5% CO2 incubator for 5 hours, 23 nL of compounds dissolved in DMSO, positive and negative controls was transferred to the assay plate by a pintool work station. The plates were incubated at 37 C for 40 hours. The luminescence intensity were measured at 0h, 8h, 16h, 24h, 32h and 40h time points using ViewLux plate reader during compound treatment.

| SMILES | outcome |
| --- | --- |
| CC(O)CC(C)(C)O (stereo not given) | inactive |
| COc1ccccc1OCC(O)CO (stereo not given) | inactive |
| CC1(C)CC(N)CC(C)(CN)C1 (stereo not given) | inactive |
| O=C(OCC1CCC2OC2C1)C1CCC2OC2C1 (stereo not given) | inactive |
| CC1(C)OC[C@@H]2O[C@@]3(C(=O)O)OC(C)(C)O[C@H]3[C@@H]2O1 | inactive |
| CNC(=O)Oc1ccc2c(c1)[C@]1(C)CCN(C)[C@@H]1N2C | inactive |
| CC(C)OP(=O)(CP(=O)(OC(C)C)OC(C)C)OC(C)C | inactive |
| CN1C(=O)CC[C@H]1c1cccnc1 | inactive |
| CC(=O)c1ccc(O)cc1 | inactive |
| Brc1ccc(Br)c(Br)c1 | inactive |
| CC(C)OC(=O)COc1ccc(Cl)cc1Cl | inactive |
| CCCCCCCO | inactive |
| NC(=S)NNC(N)=S | inactive |
| CC(C)(Oc1ccc(CCNC(=O)c2ccc(Cl)cc2)cc1)C(=O)O | inactive |
| OC1C(O)C(O)C(O)C(O)C1O (stereo not given) | inactive |
| O=S(=O)(O)c1ccccc1 | inactive |
| CC(=O)Oc1ccc(C)cc1 | inactive |
| CC(C)(C#N)c1cc(Cn2cncn2)cc(C(C)(C)C#N)c1 | inactive |
| Cc1ccc(S(=O)(=O)N=C=O)cc1 | inactive |
| CCCCCCCCCCN | inactive |

| SMILES | outcome |
| --- | --- |
| CCNC(=S)NCC | inactive |
| C=Cc1ccc(C)cc1 | inactive |
| Cc1ccc2ncccc2c1 | inactive |
| Cc1ccc(C(C)C)c(O)c1 | inactive |
| O=C1c2ccccc2CCc2ccccc21 | inactive |
| CCCCCCCCCCO | inactive |
| O=C(O)/C=C/C(=O)O | inactive |
| CC(C)=CCl | inactive |
| C[Si]1(C)O[Si](C)(C)O[Si](C)(C)O[Si](C)(C)O1 | inactive |
| CCCCC(C=O)CC (stereo not given) | inactive |
| O=C1CCCC1 | inactive |
| NCCCCCCN | inactive |
| CCCCCCCCCCCC(=O)OC | inactive |
| CCCCCCCC=O | inactive |
| N[C@H](Cc1c[nH]c2ccccc12)C(=O)O | inactive |
| Cc1ccc([N+](=O)[O-])cc1S(=O)(=O)O | inactive |
| C[C@]12CC[C@@H]3c4ccc(O)cc4CC[C@H]3[C@@H]1C[C@@H](O)[C@@H]2O | inactive |
| CCO[Si](CCCN)(OCC)OCC | inactive |
| CC1(C)S[C@@H]2[C@H](NC(=O)COc3ccccc3)C(=O)N2[C@H]1C(=O)O | inactive |
| COCCCN | inactive |

— PubChem BioAssay (Tox21)
